In PubChem BioAssay (EPA / NIEHS) one finds outcome and AC50 data, which are given here for three compounds.

Activity calls are given as the source filed them. The calls were made as follows: active = hit-call score of the fitted dose curve at least 0.9, where 1 is the maximum; inactive = score below 0.9.

Conditions in all cases: mRNA level, 48 h; actives raise or lower the signal
Read-out in assay [1]: Alkaline Phosphatase, Placental (ALPP) gene, ALPP (gene 250)
Put plainly: LTEA_HepaRG_ALPP: Life Technologies and Expression Analysis (LTEA) Assay for Alkaline Phosphatase, Placental (ALPP) gene using HepaRG (AID 2283468). A digest of the protocol: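 HepaRG, 48 h plating then 48 h dosing, serum-free induction medium, 0.5% DMSO. 8 conc, half-log, max 100 uM, duplicates. Endpoint: ALPP transcript by qRT-PCR, housekeeping-normalized; gain or loss fitted vs DMSO.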

Read-out in assay [2]: Bcl-2 (BAD) gene, BAD (gene 572)
In words: LTEA_HepaRG_BAD: Life Technologies and Expression Analysis (LTEA) Assay for Bcl-2 (BAD) gene using HepaRG (AID 2283469). A digest of the protocol: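 Activity values reflect up- or down-regulation of BAD mRNA in human HepaRG hepatic cells treated 48 h in serum-free medium, with eight-point half-log dosing capped at 100 uM and 0.5% DMSO vehicle.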

Read-out in assay [3]: Bcl-2 (BAX) gene, BAX (gene 581)
In words: LTEA_HepaRG_BAX: Life Technologies and Expression Analysis (LTEA) Assay for Bcl-2 (BAX) gene using HepaRG (AID 2283470). A digest of the protocol:
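Cells were thawed, plated for 48 h, moved to serum-free induction medium and dosed for 48 h (highest concentration 100 uM, half-log steps, 0.5% DMSO). Total RNA was then analysed for BAX expression by qRT-PCR.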

Read-out in assay [4]: adenosine kinase (ADK) gene, ADK (gene 132)
Put plainly: LTEA_HepaRG_ADK: Life Technologies and Expression Analysis (LTEA) Assay for adenosine kinase (ADK) gene using HepaRG (AID 2283471). A digest of the protocol:
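HepaRG (human liver), 48 h chemical exposure, 8-pt half-log series, top 100 uM, 0.5% DMSO vehicle. Readout: ADK mRNA by qRT-PCR vs housekeeping genes; bidirectional curve fit relative to DMSO baseline.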

Read-out in assay [5]: Alpha-fetoprotein (AFP) gene, AFP (gene 174)
Put plainly: LTEA_HepaRG_AFP: Life Technologies and Expression Analysis (LTEA) Assay for Alpha-fetoprotein (AFP) gene using HepaRG (AID 2283472). A digest of the protocol:
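Chemicals were tested on differentiated HepaRG cells for 48 hours at eight concentrations up to 100 uM, with 0.5% DMSO as vehicle. AFP expression was then quantified by qRT-PCR and analyzed for gain or loss relative to DMSO.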

Read-out in assay [6]: BCL2L11 (gene 10018)
Put plainly: LTEA_HepaRG_BCL2L11: Life Technologies and Expression Analysis (LTEA) Assay for Bcl-2 (BCL2L11) gene using HepaRG (AID 2283473). In short, it runs like this: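 Read-out is BCL2L11 transcript level by qRT-PCR, normalized to three housekeeping genes and fitted bidirectionally against 0.5% DMSO vehicle. HepaRG cells received chemicals for 48 h in serum-free induction medium, 100 uM down in half-log dilutions.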

Read-out in assay [7]: Apoptosis regulator Bcl-2 (Homo sapiens) (UniProt P10415)
In words: LTEA_HepaRG_BCL2: Life Technologies and Expression Analysis (LTEA) Assay for Bcl-2 gene using HepaRG (AID 2283475).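 Also: BCL2 transcript by TaqMan qRT-PCR normalised to ACTB GAPDH and POLR2A.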 A digest of the protocol:
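Plated human HepaRG cells are exposed to test chemicals for 48 h across eight concentrations from 100 uM downward in half-log steps (0.5% DMSO). BCL2 expression is then measured by qRT-PCR with housekeeping normalisation and fitted bidirectionally against vehicle.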

Read-out in assay [8]: Bcl-2 (BID) gene, BID (gene 637)
In words: LTEA_HepaRG_BID: Life Technologies and Expression Analysis (LTEA) Assay for Bcl-2 (BID) gene using HepaRG (AID 2283476). In short, it runs like this: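 Cells are plated, cultured 48 h, switched to serum-free induction medium, then dosed 48 h (100 uM top, half-log steps, 0.5% DMSO). RNA is isolated and BID expression read by qRT-PCR.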

Read-out in assay [9]: Caspase-3 (Homo sapiens) (UniProt P42574)
In words: LTEA_HepaRG_CASP3: Life Technologies and Expression Analysis (LTEA) Assay for cysteine-aspartic acid protease (CASP3) using HepaRG (AID 2283477). A digest of the protocol:
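Read-out is CASP3 mRNA level by TaqMan qRT-PCR in human HepaRG cells after 48 h chemical exposure. Eight half-log concentrations topping at 100 uM were tested in 0.5% DMSO; gain or loss was fitted relative to DMSO.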

Read-out in assay [10]: Cytochrome P450 (CYP24A1), CYP24A1 (gene 1591)
In words: LTEA_HepaRG_CYP24A1: Life Technologies and Expression Analysis (LTEA) Assay for Cytochrome P450 (CYP24A1) using HepaRG (AID 2283478). A digest of the protocol: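 HepaRG, 48 h chemical exposure, 8-pt half-log CRC from 100 uM, 0.5% DMSO vehicle, duplicates. Endpoint: CYP24A1 mRNA by Fluidigm TaqMan qRT-PCR, normalized ACTB/GAPDH/POLR2A; gain/loss fit vs DMSO.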

Read-out in assay [11]: Cytochrome P450 (CYP1A2), CYP1A2 (gene 1544)
In words: LTEA_HepaRG_CYP1A2: Life Technologies and Expression Analysis (LTEA) Assay for Cytochrome P450 (CYP1A2) using HepaRG (AID 2283479). A digest of the protocol:
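CYP1A2 transcript induction or loss, quantified by Fluidigm qRT-PCR against three housekeeping genes, was fitted bidirectionally against 0.5% DMSO controls. Human HepaRG cells received eight half-log concentrations from 100 uM over 48 h.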

Read-out in assay [12]: Cytochrome P450 (CYP2B6), CYP2B6 (gene 1555)
In words: LTEA_HepaRG_CYP2B6: Life Technologies and Expression Analysis (LTEA) Assay for Cytochrome P450 (CYP2B6) using HepaRG (AID 2283481). In short, it runs like this:
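HepaRG cells plated 48 h, switched to serum-free induction medium, then dosed 48 h (8 points, half-log from 100 uM, 0.5% DMSO). RNA isolated; CYP2B6 expression measured by qRT-PCR; gain or loss fitted relative to DMSO.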

Read-out in assay [13]: Cytochrome P450 2C19 (Homo sapiens) (UniProt P33261)
In words: LTEA_HepaRG_CYP2C19: Life Technologies and Expression Analysis (LTEA) Assay for CYP2C19 using HepaRG (AID 2283482). A digest of the protocol:
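Transcript levels of CYP2C19 were quantified by qRT-PCR after HepaRG cells were treated for 48 hours with test chemicals up to 100 uM (eight half-log concentrations, 0.5% DMSO vehicle). Gain or loss of signal was fitted relative to DMSO.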

Read-out in assay [14]: CYP2C8 (gene 1558)
Put plainly: LTEA_HepaRG_CYP2C8: Life Technologies and Expression Analysis (LTEA) Assay for CYP2C8 using HepaRG (AID 2283483). In short, it runs like this: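 This is a transcriptional endpoint in HepaRG cultures: 48 h exposure, highest concentration 100 uM. CYP2C8 mRNA is quantified by TaqMan qRT-PCR.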

Read-out in assay [15]: CYP2C9 (gene 1559)
Put plainly: LTEA_HepaRG_CYP2C9: Life Technologies and Expression Analysis (LTEA) Assay for CYP2C9 using HepaRG (AID 2283484). In short, it runs like this: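 Eight-point concentration-response (highest 100 uM, half-log dilutions) in HepaRG cells for 48 h; CYP2C9 expression by qRT-PCR normalized to ACTB, GAPDH, POLR2A. Bidirectional fit, DMSO baseline.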

Read-out in assay [16]: CYP2E1 (gene 1571)
Put plainly: LTEA_HepaRG_CYP2E1: Life Technologies and Expression Analysis (LTEA) Assay for CYP2E1 using HepaRG (AID 2283485). In short, it runs like this: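 Readout is qRT-PCR of CYP2E1 mRNA, normalized to three housekeeping genes and fitted bidirectionally against 0.5% DMSO. HepaRG cells were dosed 48 h at eight concentrations, highest 100 uM with half-log dilutions.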

Read-out in assay [17]: CYP4A11 (gene 1579)
Put plainly: LTEA_HepaRG_CYP4A11: Life Technologies and Expression Analysis (LTEA) Assay for CYP4A11 using HepaRG (AID 2283486). In short, it runs like this:
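HepaRG, 48 h chem exposure, 8 conc (100 uM top, half-log), 0.5% DMSO vehicle; qRT-PCR readout, housekeeping-gene normalized; bidirectional curve fit vs DMSO baseline.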

Read-out in assay [18]: Cytochrome P450 3A4 (Homo sapiens) (UniProt P08684)
In words: LTEA_HepaRG_CYP3A4: Life Technologies and Expression Analysis (LTEA) Assay for CYP3A4 using HepaRG (AID 2283487). In short, it runs like this: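 CYP3A4 transcript measured by TaqMan qRT-PCR and normalized to three housekeeping genes after 48 h chemical exposure of human HepaRG cells. Top concentration 100 uM, half-log steps, 0.5% DMSO vehicle; gain or loss fitted against DMSO baseline.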

Read-out in assay [19]: DNA damage-inducible transcript 3 (DDIT3), DDIT3 (gene 1649)
In words: LTEA_HepaRG_DDIT3: Life Technologies and Expression Analysis (LTEA) Assay for DNA damage-inducible transcript 3 (DDIT3) using HepaRG (AID 2283488). A digest of the protocol: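 Cells are human HepaRG liver cells treated for 48 h with eight half-log concentrations up to 100 uM in 0.5% DMSO. Transcript levels come from qRT-PCR normalized to three housekeeping genes, with activity fitted in both directions relative to vehicle.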

Read-out in assay [20]: Pro-epidermal growth factor (Homo sapiens) (UniProt P01133)
In words: LTEA_HepaRG_EGF: Life Technologies and Expression Analysis (LTEA) Assay for Epidermal growth factor (EGF) using HepaRG (AID 2283489). A digest of the protocol:
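HepaRG, 48 h dosing, 100 uM top, half-log x8, 0.5% DMSO. Readout: TaqMan qRT-PCR (Fluidigm array), housekeeping-normalized. Gain or loss of signal fit vs DMSO.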

Sequence of Cytochrome P450 2C19 (Homo sapiens) (P33261 whole entry, looked up): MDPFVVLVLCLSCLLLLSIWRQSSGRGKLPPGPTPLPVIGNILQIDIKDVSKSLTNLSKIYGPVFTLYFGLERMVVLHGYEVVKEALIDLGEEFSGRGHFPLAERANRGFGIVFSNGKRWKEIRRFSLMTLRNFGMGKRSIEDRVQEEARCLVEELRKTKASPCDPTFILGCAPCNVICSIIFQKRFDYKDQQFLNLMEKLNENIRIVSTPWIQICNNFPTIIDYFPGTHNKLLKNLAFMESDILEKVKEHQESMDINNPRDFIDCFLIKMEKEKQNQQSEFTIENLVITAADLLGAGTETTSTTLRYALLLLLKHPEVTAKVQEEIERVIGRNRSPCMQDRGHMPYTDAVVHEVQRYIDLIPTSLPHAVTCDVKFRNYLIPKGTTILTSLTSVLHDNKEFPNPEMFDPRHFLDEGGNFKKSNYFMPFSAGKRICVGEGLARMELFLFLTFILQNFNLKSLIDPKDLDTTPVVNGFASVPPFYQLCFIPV
Sequence of Cytochrome P450 3A4 (Homo sapiens) (P08684 whole entry, looked up): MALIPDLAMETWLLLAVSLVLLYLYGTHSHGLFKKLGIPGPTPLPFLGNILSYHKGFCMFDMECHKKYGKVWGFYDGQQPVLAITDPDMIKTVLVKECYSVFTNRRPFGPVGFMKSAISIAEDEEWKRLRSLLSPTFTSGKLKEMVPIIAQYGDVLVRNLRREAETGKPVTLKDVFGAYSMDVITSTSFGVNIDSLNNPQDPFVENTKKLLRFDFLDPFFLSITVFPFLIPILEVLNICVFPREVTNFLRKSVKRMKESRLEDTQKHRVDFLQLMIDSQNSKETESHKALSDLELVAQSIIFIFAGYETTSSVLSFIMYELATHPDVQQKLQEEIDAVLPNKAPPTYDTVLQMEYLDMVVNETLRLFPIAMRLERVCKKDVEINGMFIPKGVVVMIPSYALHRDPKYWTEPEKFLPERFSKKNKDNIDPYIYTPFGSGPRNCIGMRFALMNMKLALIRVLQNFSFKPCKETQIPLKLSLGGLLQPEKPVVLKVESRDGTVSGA
Sequence of Caspase-3 (Homo sapiens) (P42574 whole entry, looked up): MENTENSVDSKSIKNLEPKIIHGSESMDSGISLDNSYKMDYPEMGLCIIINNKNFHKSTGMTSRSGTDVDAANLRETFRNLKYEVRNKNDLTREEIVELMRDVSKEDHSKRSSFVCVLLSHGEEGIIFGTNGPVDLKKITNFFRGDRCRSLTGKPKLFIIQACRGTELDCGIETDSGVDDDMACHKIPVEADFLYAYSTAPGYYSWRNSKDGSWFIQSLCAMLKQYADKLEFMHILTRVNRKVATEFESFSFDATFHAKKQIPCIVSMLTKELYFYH
Sequence of Apoptosis regulator Bcl-2 (Homo sapiens) (P10415 whole entry, looked up): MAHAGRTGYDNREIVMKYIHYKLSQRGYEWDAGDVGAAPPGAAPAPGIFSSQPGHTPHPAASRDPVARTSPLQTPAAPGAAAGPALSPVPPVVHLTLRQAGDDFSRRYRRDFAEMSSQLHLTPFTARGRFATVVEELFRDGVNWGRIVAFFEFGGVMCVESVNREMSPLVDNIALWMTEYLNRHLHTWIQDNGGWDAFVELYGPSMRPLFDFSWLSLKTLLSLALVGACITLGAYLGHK

As a reminder, the AC50 is the concentration at which the activity in the assay is half-maximal. Take `CCCCCCCCCCCCc1cccc(S(=O)(=O)O)c1`: the result in assay [1], in assay [2], in assay [3], in assay [4], in assay [5] and in assay [6] was inactive. Also, the compound was called inactive in [7], in assay [8], in [9], in assay [10], in assay [12] and in assay [15]. Also, the outcome in assay [16] and in [20] was inactive. The AC50 in assay [11] was 45 µM (active); in assay [13], 22.7 µM (active); in assay [14], 45 µM (active); in [17], 21.6 µM (active); in [18] it was 18.9 µM (active); in assay [19] it was 45 µM (active).
As for `O=C(N[C@H]1CN2CCC1CC2)c1ccc2c(c1)OCCO2`, the call in assay [1], in [2], in assay [3], in assay [4], in assay [5] and in [6] was inactive. The compound was called inactive in assay [7], in assay [8], in assay [9], in assay [10], in assay [11] and in [12]. The call in [13], in [14], in [15], in assay [16], in assay [17] and in assay [18] was inactive. Besides, the compound was classed as inactive in [19] and in assay [20].
For the compound `N#Cc1cccnc1`, the call in assay [1], in assay [2], in assay [3], in assay [4], in assay [5] and in assay [6] was inactive. Further, the result in assay [7], in assay [8], in [9], in [10], in [11] and in assay [12] was inactive. Further, the compound was classed as inactive in [13], in assay [14], in assay [15], in assay [16], in assay [17] and in [18]. For the same compound, the outcome in assay [19] and in assay [20] was inactive.
